Experimental data: PubChem BioAssay (EPA / NIEHS)
Values joined by “and” are separate entries in the source; they are usually repeats but may differ in a detail not shown here. Equal values may be shown once. Inconclusive results are not listed. Where a structure was tested more than once in an assay, its records may differ in their call. Active and inactive are the calls of the source. The calls were made as follows, unless noted: active = hit-call score of the fitted dose curve at least 0.9, where 1 is the maximum; inactive = score below 0.9.

Experiments:
[1] = read-out: TIMP1, TIMP1 (gene 7076); experiment: LTEA_HepaRG_TIMP1: Life Technologies and Expression Analysis (LTEA) Assay for TIMP1 using HepaRG (AID 2283534); details: mRNA level, 48 h; actives raise or lower the signal
How it was run: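 Differentiated human HepaRG cells in serum-free induction medium were exposed 48 h to chemicals (8 half-log concentrations, top 100 uM, 0.5% DMSO). TIMP1 mRNA was quantified by TaqMan qRT-PCR, normalized to ACTB/GAPDH/POLR2A; bidirectional fit versus DMSO.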

[2] = read-out: Tumor necrosis factor receptor 1 (TNFRSF1A), TNFRSF1A (gene 7132); experiment: LTEA_HepaRG_TNFRSF1A: Life Technologies and Expression Analysis (LTEA) Assay for Tumor necrosis factor receptor 1 (TNFRSF1A) using HepaRG (AID 2283535); details: mRNA level, 48 h; actives raise or lower the signal
How it was run: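 Differentiated human HepaRG cells were exposed in duplicate for 48 h in serum-free induction medium to eight concentrations (top 100 uM, half-log steps, 0.5% DMSO). TNFRSF1A mRNA was quantified by qRT-PCR, normalized to ACTB, GAPDH and POLR2A, then fitted bidirectionally against DMSO.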

[3] = read-out: Thyroid Hormone Responsive (THRSP), THRSP (gene 7069); experiment: LTEA_HepaRG_THRSP: Life Technologies and Expression Analysis (LTEA) Assay for Thyroid Hormone Responsive (THRSP) using HepaRG (AID 2283536); details: mRNA level, 48 h; actives raise or lower the signal
How it was run: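 mRNA induction or loss relative to 0.5% DMSO vehicle was fitted bidirectionally across an eight-point curve whose highest exposure was 100 uM. Human HepaRG liver cells received chemicals in duplicate over 48 h before RNA extraction.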

[4] = read-out: Cellular tumor antigen p53 (Homo sapiens) (UniProt P04637); experiment: LTEA_HepaRG_TP53: Life Technologies and Expression Analysis (LTEA) Assay for Tumor Protein P53 (TP53) using HepaRG (AID 2283537); details: mRNA level, 48 h; actives raise or lower the signal
How it was run: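 Gain or loss of TP53 mRNA signal is scored relative to 0.5% DMSO after 48 h chemical treatment of HepaRG liver cells, tested in duplicate at eight half-log concentrations up to 100 uM.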

[5] = read-out: UDP glucuronosyltransferase (UGT1A1), UGT1A1 (gene 54658); experiment: LTEA_HepaRG_UGT1A1: Life Technologies and Expression Analysis (LTEA) Assay for UDP glucuronosyltransferase (UGT1A1) using HepaRG (AID 2283538); details: mRNA level, 48 h; actives raise or lower the signal
How it was run: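 Differentiated human HepaRG cells in serum-free induction medium were exposed in duplicate for 48 h to eight half-log concentrations up to 100 uM in 0.5% DMSO. UGT1A1 mRNA was quantified by TaqMan qRT-PCR, normalized to ACTB, GAPDH and POLR2A, and fitted bidirectionally against DMSO.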

[6] = read-out: UDP glucuronosyltransferase (UGT1A6), UGT1A6 (gene 54578); experiment: LTEA_HepaRG_UGT1A6: Life Technologies and Expression Analysis (LTEA) Assay for UDP glucuronosyltransferase (UGT1A6) using HepaRG (AID 2283539); details: mRNA level, 48 h; actives raise or lower the signal
How it was run: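 Human HepaRG cells were dosed for 48 h in serum-free induction medium with 0.5% DMSO vehicle, eight-point half-log series from 100 uM, in duplicate. UGT1A6 mRNA was measured by qRT-PCR, normalized to ACTB, GAPDH, POLR2A, and fitted bidirectionally against DMSO.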

[7] = read-out: X-box binding protein 1 (XBP1), XBP1 (gene 7494); experiment: LTEA_HepaRG_XBP1: Life Technologies and Expression Analysis (LTEA) Assay for X-box binding protein 1 (XBP1) using HepaRG (AID 2283540); details: mRNA level, 48 h; actives raise or lower the signal
How it was run: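 Differentiated human HepaRG cells in serum-free induction medium were exposed in duplicate for 48 h to eight half-log concentrations up to 100 uM in 0.5% DMSO. XBP1 mRNA was quantified by qRT-PCR, normalised to ACTB, GAPDH and POLR2A, with bidirectional fitting against DMSO.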

[8] = LTEA_HepaRG_LDH_cytotoxicity: Cytotoxicity Assessment in the Life Technologies and Expression Analysis (LTEA) Assay (AID 2283563; active = hit-call score of the fitted dose curve at least 0.9, where 1 is the maximum;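 as to AC50: LDH activity released into spent culture medium as a marker of cell death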)
How it was run: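 Differentiated human HepaRG cells, plated 48 h beforehand, were switched to serum-free induction medium and exposed for 48 h to eight half-log concentrations (top 100 uM) in 0.5% DMSO. LDH was measured in spent medium; activity was fitted relative to DMSO vehicle.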

[9] = TOX21_p53_BLA_p2_viability: Viability Assessment in the Tox21 HCT-116 p53 Agonism Beta-lactamase Assay, Phase 2 (AID 2283591; active = hit-call score of the fitted dose curve at least 0.9, where 1 is the maximum;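 also: compound exposure lasted 16 h at 37 °C; actives lower the ATP signal meaning cytotoxicity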)
How it was run: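 Cytotoxicity readout: CellTiter-Glo ATP luminescence, 30 min at room temperature, after the beta-lactamase read. Cells were HCT116 exposed 16 h at 37C to compounds pin-transferred at 217-fold dilution from DMSO stocks.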

[10] = ATG_XTT_Cytotoxicity: Cytotoxicity Assessment in the Attagene TRANS-FACTORIAL HepG2 Assay (AID 2283584; active = hit-call score of the fitted dose curve at least 0.9, where 1 is the maximum;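 as to AC50: cells exposed to compound for 24 h before reading; active means loss of viability signal versus DMSO baseline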)
How it was run: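 HepG2 human liver cells, transiently transfected with multiple GAL4-UAS reporter units, were dosed and read at 24 h by XTT as cell number. Loss of signal was fitted relative to DMSO negative control baseline.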

Measured: AC50

Cellular tumor antigen p53 (Homo sapiens), sequence (P04637 whole entry, looked up): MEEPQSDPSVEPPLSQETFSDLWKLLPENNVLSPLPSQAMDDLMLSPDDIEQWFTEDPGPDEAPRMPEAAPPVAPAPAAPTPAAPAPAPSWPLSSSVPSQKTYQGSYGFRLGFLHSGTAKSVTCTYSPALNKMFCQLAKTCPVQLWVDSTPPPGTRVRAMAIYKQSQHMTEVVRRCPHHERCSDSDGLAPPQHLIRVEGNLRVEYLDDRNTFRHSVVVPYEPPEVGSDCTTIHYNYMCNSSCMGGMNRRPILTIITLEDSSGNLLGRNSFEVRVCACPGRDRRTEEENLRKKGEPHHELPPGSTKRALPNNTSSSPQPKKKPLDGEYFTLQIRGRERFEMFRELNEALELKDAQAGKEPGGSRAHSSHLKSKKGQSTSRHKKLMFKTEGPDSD

Cc1occc1C(=O)Nc1ccc(C(=O)N2CCC(F)(F)/C(=C\C(=O)N3CCC(N4CCCCC4)CC3)c3ccccc32)cc1
active: [5] 54.3 µM | [8] 49.6 µM
not listed: [10]
inactive: all other assays above

CN1C(=O)N(c2ccccc2Br)Cc2cnc(Nc3ccc4c(c3)OCC(CO)O4)nc21 (stereo not drawn)
active: [1] 11.9 µM | [2] 83.7 µM | [5] 85.6 µM | [6] 81.5 µM | [8] 67.9 µM | [9] 70.4 µM
inactive: [3] | [4] | [7] | [10]

COc1ccc2cc(S(=O)(=O)N[C@H](CC(=O)N[C@H](Cc3ccc(CN4[C@H](C)CCC[C@@H]4C)cc3)C(=O)N(C)C(C)C)c3ccc4c(c3)OCO4)ccc2c1
inactive: [3] | [7]
active: [1] 30.8 µM | [2] 21.2 µM | [4] 24.1 µM | [5] 26 µM | [6] 23.2 µM | [8] 20.7 µM | [9] 74.2 µM

O=C(O)Cc1cc(I)c(Oc2ccc(O)c(I)c2)c(I)c1
inactive: [1] | [2] | [8] | [10]
active: [3] 81.7 µM | [4] 79.6 µM | [5] 95.7 µM | [6] 77.9 µM | [7] 75 µM | [9] 2.06 µM and 5.75 µM

NCc1cccc(C2CCN(C(=O)c3ccc(C#Cc4ccccc4F)o3)CC2)c1
inactive: [4] | [7]
active: [1] 85.9 µM | [2] 91.9 µM | [3] 83.9 µM | [5] 86.3 µM | [6] 93.1 µM | [8] 81.4 µM | [9] 68.9 µM

CCCCCCCC[Si](OCC)(OCC)OCC
inactive: all assays above

CC/C(=C(/CC)c1ccc(O)cc1)c1ccc(O)cc1
inactive: [1] | [4] | [10]
active: [2] 93.8 µM | [3] 21.7 µM | [5] 93.9 µM | [6] 76.7 µM | [7] 89.9 µM | [8] 89.2 µM | [9] 62 µM and 73.4 µM

O=c1[nH]sc2ccccc12
inactive: all assays above

CCCOC(=O)c1cc(O)c(O)c(O)c1
active: [5] 1.73 µM
not listed: [10]
inactive: all other assays above

O=C(O)c1ccccc1-n1cc(C(=O)O)c(=O)c2cc(Nc3c(F)cc(F)cc3Cl)c(Cl)cc21
active: [2] 0.0319 µM | [6] 0.0904 µM
inactive: [3] | [4] | [5] | [7] | [8]

O=C(O)c1ccccc1C(=O)OCc1ccccc1
active: [5] 24.3 µM
not listed: [8]
inactive: all other assays above

CC(C)(C)c1cc(/C=C2\SC(N)=NC2=O)cc(C(C)(C)C)c1O
active: [1] 33.8 µM | [2] 15.8 µM | [5] 93.5 µM | [6] 22.1 µM | [8] 37.3 µM | [9] 77.9 µM
inactive: [3] | [4] | [7]

CO[C@H]1/C=C/O[C@@]2(C)Oc3c(C)c(O)c4c(O)c(c(/C=N/N5CCN(C)CC5)c(O)c4c3C2=O)NC(=O)/C(C)=C\C=C\[C@H](C)[C@H](O)[C@@H](C)[C@@H](O)[C@@H](C)[C@H](OC(C)=O)[C@@H]1C
active: [3] 12 µM | [5] 0.395 µM
inactive: all other assays above

CN(C)c1ccc(C(=C2C=CC(=[N+](C)C)C=C2)c2ccc(N(C)C)cc2)cc1
active: [1] 74.2 µM | [2] 8.56 µM | [3] 2.48 µM | [4] 23.3 µM | [5] 16.8 µM | [6] 10.4 µM | [8] 9.3 µM | [10] 12.3 µM | [9] 23.6 µM and 19.1 µM and 23 µM
inactive: [7]

CCN(CC)C(=O)c1cc(S(=O)(=O)Cc2ccccc2)c(N2CCC(c3ccccc3)CC2)cc1N(CC)CCN(C)C
inactive: [1]
active: [2] 30.1 µM | [3] 6.01 µM | [4] 30.7 µM | [5] 19 µM | [6] 30 µM | [7] 28.8 µM | [8] 31.1 µM | [9] 29.4 µM and 33.5 µM

Cc1cc2c(cc1C(F)(F)F)N(C(=O)Nc1ccc(Oc3cccnc3C)nc1)CC2
active: [1] 83 µM | [2] 73.6 µM | [4] 75 µM | [5] 81.4 µM | [6] 76.1 µM | [8] 70.5 µM
inactive: [3] | [7] | [9]

CC[C@H](NC(=O)c1cc(F)ccc1NS(=O)(=O)c1cccc2cccnc12)c1ccccc1
active: [5] 11.1 µM | [6] 47.8 µM
not listed: [10]
inactive: all other assays above

Cc1c2ccccc2c(C)c2c1ccc1ccccc12
inactive: [1] | [2] | [7] | [8] | [10] | [9]
active: [3] 75.4 µM | [4] 54.1 µM | [5] 0.714 µM | [6] 35 µM | [10] 56.2 µM

CC(C)(C)c1csc(-c2cc3cc(OCc4ccccc4CC(=O)O)ccc3o2)n1
active: [1] 78.4 µM | [2] 83.2 µM | [4] 82.4 µM | [5] 85.5 µM | [6] 77.2 µM | [8] 76.6 µM | [9] 25.5 µM
inactive: [3] | [7] | [10]

CN(C[C@@H](CC[N+]12CCC(C3CCCCC3)(CC1)CC2)c1ccc(Cl)c(Cl)c1)C(=O)c1cc(C(F)(F)F)cc(C(F)(F)F)c1
inactive: [2] | [4] | [7]
active: [1] 68.7 µM | [3] 4.72 µM | [5] 6.65 µM | [6] 1.66 µM | [8] 26.6 µM | [9] 25.9 µM

CCCCCc1ccc(N)cc1
inactive: all assays above

Clc1ccccc1C(c1ccccc1)(c1ccccc1)n1ccnc1
inactive: [1] | [2] | [7] | [9]
active: [3] 29.9 µM | [4] 28 µM | [5] 28 µM | [6] 15.8 µM | [8] 70.7 µM | [10] 24.2 µM | [9] 58.2 µM

Cc1ccc2oc(CN(Cc3ccccc3)C(=O)Nc3c(F)cc(F)cc3F)c(-c3ccc(Cl)cc3)c2c1
active: [4] 44.2 µM
inactive: all other assays above

c1ccc(C[n+]2cccc3ccccc32)cc1
active: [2] 27.3 µM | [3] 50 µM | [4] 35.7 µM | [5] 26 µM | [8] 34.4 µM
inactive: [1] | [6] | [7] | [10] | [9]

CC1=CC(=O)/C(=C(/C)O)C(=O)O1
not listed: [9] | [10]
inactive: all other assays above

CC(C)(O)c1ccc(CNC(=O)c2cccnc2Oc2ccc3nonc3c2)cc1
active: [3] 60.8 µM | [5] 9.41 µM
not listed: [10]
inactive: all other assays above

CCCCCCCCCCCCO
not listed: [10]
inactive: all other assays above

CC(=O)N1CCN(c2ccc(OC[C@H]3CO[C@](Cn4ccnc4)(c4ccc(Cl)cc4Cl)O3)cc2)CC1
active: [1] 83.1 µM | [2] 75.9 µM | [3] 12.7 µM | [4] 90.3 µM | [5] 11.6 µM | [6] 30.8 µM | [8] 86.9 µM | [9] 56.7 µM
inactive: [7] | [10] | [9]

CCCCOC(=O)CC(CC(=O)OCCCC)(OC(C)=O)C(=O)OCCCC
inactive: all assays above

CCCCOC(=O)c1ccc(O)cc1
inactive: all assays above

O=C=NCCCCCCN=C=O
not listed: [9] | [10]
inactive: all other assays above

CCCCCCCCOc1ccc(C(=O)c2ccccc2)c(O)c1
active: [5] 20.4 µM
inactive: all other assays above

C[C@]12CC[C@@H]3c4ccc(O)cc4CC[C@H]3[C@@H]1CC[C@H]2O
active: [5] 2.42 µM
not listed: [8]
inactive: all other assays above

Oc1ccc2ccccc2c1
inactive: all assays above

Cc1cccc2ccccc12
inactive: all assays above

CCCCCCCCCC(=O)O
inactive: all assays above
